Some test systems named below: SR leukemia; RPMI-8226 leukemia; OVCAR-8 ovarian; OVCAR-5 ovarian; SK-OV-3 ovarian; IGROV1 ovarian; OVCAR-3 ovarian; HS 578T breast; T-47D breast; BT-549 breast; MDA-MB-435 melanoma; SW-620 colon; MCF7 breast; HCT-116 colon; HCC-2998 colon; KM12 colon; NCI/ADR-RES ovarian; OVCAR-4 ovarian.
What all share (assay): NCI-60 one-dose screen, 48 h (100 = growth as untreated, 0 = no growth, -100 = all killed)
Conditions in all cases: 10 µM unless noted

Compounds without any hit were thinned out: in the full panel of roughly 83,000, 20% have a hit.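 Interpretation: 100, growth as untreated; towards 0, rising growth inhibition; 0, no net growth; 0 to -100, cell death. Compounds scoring below 10 were considered active.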 Values without a mark were called inactive. Activity calls are given as the source filed them.

In the case of `CCN(CC)CCCNc1cc(OC)c(OC)c2cccnc12`, the growth in the assay on SR leukemia was 41.5%; in the assay with RPMI-8226 leukemia, 74.4%; in the assay with OVCAR-8 ovarian it was 65.1%; in the assay with OVCAR-5 ovarian, 112%; in the assay on SK-OV-3 ovarian, 56.3%; in the assay on IGROV1 ovarian it was 35.4%. Moreover, the growth with OVCAR-3 ovarian is 30.9%; in the assay with HS 578T breast, 74.3%; in the assay on T-47D breast, 33.8%; with BT-549 breast, 81.2%; in the assay on MDA-MB-435 melanoma it was 42.3%; in the assay on SW-620 colon, 58.4%. Moreover, the growth was 31.4% in the assay with MCF7 breast, 9.79% (active) in the assay on HCT-116 colon, 76.1% in the assay on HCC-2998 colon and 84.1% in the assay on KM12 colon.

Turning to `CCOC(=O)c1cnn(CC(C)O)c1NC(=O)NCc1ccccc1C(F)(F)F` (stereo not given), the growth in the assay with SR leukemia was 82.3%; in the assay with RPMI-8226 leukemia it was 116%; with OVCAR-8 ovarian, 97.6%; with OVCAR-5 ovarian, 102%; with IGROV1 ovarian, 95.5%; in the assay on OVCAR-3 ovarian it was 108%. Further, the growth with HS 578T breast was 110%; with NCI/ADR-RES ovarian it was 100%; in the assay with T-47D breast, 105%; in the assay with BT-549 breast, 91.4%; with MDA-MB-435 melanoma, 104%; with SW-620 colon, 105%. Moreover, the growth in the assay on MCF7 breast was 95.5%; in the assay with HCT-116 colon, 84.8%; in the assay with HCC-2998 colon, 93.8%; with KM12 colon it was 99.4%.

In the case of `N#Cc1c(-c2ccc(Cl)cc2)nc(NN=Cc2ccc[nH]2)nc1N1CCOCC1`, the growth was 31.2% with SR leukemia; 6.36% (active) in the assay on RPMI-8226 leukemia; 99.6% in the assay on OVCAR-5 ovarian; 72.6% in the assay with OVCAR-4 ovarian; 84.7% in the assay on SK-OV-3 ovarian; 67.9% with IGROV1 ovarian. For the same compound, the growth in the assay on OVCAR-3 ovarian was 45.6%; in the assay on HS 578T breast, 95%; with NCI/ADR-RES ovarian, 84.5%; in the assay with T-47D breast, 64.9%; in the assay with BT-549 breast it was 16.9%; in the assay with MDA-MB-435 melanoma, 94.7%. Besides, the growth was 89.2% in the assay with SW-620 colon; 70.7% with MCF7 breast; 90.1% in the assay with HCT-116 colon; 94.1% with HCC-2998 colon; 36.5% in the assay with KM12 colon.

Consider `Cc1ccc(O)c(NC(=O)c2cccc(Nc3ccnc(C(F)(F)F)c3)c2)c1`, for which the growth is 39.8% with SR leukemia; -1.23% (active) in the assay with RPMI-8226 leukemia; 87.1% in the assay with OVCAR-5 ovarian; 45.3% in the assay on OVCAR-4 ovarian; 72.9% in the assay on SK-OV-3 ovarian; 79.1% in the assay with IGROV1 ovarian. In addition, the growth was 93.2% with OVCAR-3 ovarian; 93% in the assay on HS 578T breast; 40.2% in the assay with NCI/ADR-RES ovarian; 21% in the assay on T-47D breast; 57.9% in the assay with BT-549 breast; 60.2% in the assay with MDA-MB-435 melanoma. Moreover, the growth is 90.8% with SW-620 colon; 40.7% in the assay on MCF7 breast; 34.9% with HCT-116 colon; 74.3% with HCC-2998 colon; 75.9% with KM12 colon.

`CN1CC(c2ccc(Br)cc2)C(C(=O)c2ccc(Br)cc2)C12C(=O)Nc1ccccc12` (stereo not given): the growth in the assay on SR leukemia is 68.1%; with RPMI-8226 leukemia, 62.3%; in the assay on OVCAR-5 ovarian it was 82.1%; in the assay with OVCAR-4 ovarian, 63.6%; in the assay on SK-OV-3 ovarian it was 80.8%; in the assay on IGROV1 ovarian, 62.6%. The growth in the assay on OVCAR-3 ovarian is 79.3%; in the assay on HS 578T breast, 89.3%; in the assay on NCI/ADR-RES ovarian, 58.9%; in the assay with T-47D breast, 49.5%; in the assay with BT-549 breast, 100%; in the assay on MDA-MB-435 melanoma, 78.9%. Besides, the growth in the assay with SW-620 colon was 72%; in the assay with MCF7 breast it was 62.4%; with HCT-116 colon it was 39.7%; in the assay on HCC-2998 colon, 84.5%; with KM12 colon, 75%.

Take `Cc1cc(O)c(=O)cc2c1C[C@H]1CC(C)(C)/C=C/C[C@]3(C)Oc4cc(=O)c(O)cc(C)c4C[C@H]3C[C@H](O)[C@@]1(C)O2`: the growth was 12.4% in the assay with SR leukemia; 3.46% (active) in the assay on RPMI-8226 leukemia; 18.9% in the assay on OVCAR-5 ovarian; 9.54% (active) in the assay with OVCAR-4 ovarian; -5.53% (active) in the assay with SK-OV-3 ovarian; 11.2% with IGROV1 ovarian. The growth was 15.5% in the assay with OVCAR-3 ovarian; 30% with HS 578T breast; 0.831% (active) with NCI/ADR-RES ovarian; 2.08% (active) in the assay with T-47D breast; 1.38% (active) with BT-549 breast; 18.1% in the assay with MDA-MB-435 melanoma. Besides, the growth is 13.8% in the assay on SW-620 colon; 2.97% (active) in the assay on MCF7 breast; 8.37% (active) in the assay with HCT-116 colon; 32.4% with HCC-2998 colon; 16.1% in the assay with KM12 colon.

Consider `Fc1ccc2[nH]cc(-c3nc(-c4c[nH]c5c(Cl)nccc45)cs3)c2c1`, for which the growth is 13.3% with SR leukemia; 48.5% in the assay with RPMI-8226 leukemia; 99.1% in the assay on OVCAR-5 ovarian; 65.3% in the assay on OVCAR-4 ovarian; 47.5% in the assay with SK-OV-3 ovarian; 61.7% in the assay with IGROV1 ovarian. Besides, the growth in the assay with OVCAR-3 ovarian is 70.9%; with HS 578T breast it was 39%; in the assay with NCI/ADR-RES ovarian, 53.7%; in the assay with BT-549 breast, 75.1%; in the assay on MDA-MB-435 melanoma it was 60.4%; in the assay with SW-620 colon it was 2.51% (active). Besides, the growth with MCF7 breast is 45.8%; with HCT-116 colon, 39.6%; with HCC-2998 colon, 56.2%; in the assay with KM12 colon it was 33.2%.

For `C[C@H]1[C@H](C)CC[C@]2(C(=O)NCCNCCN)CC[C@]3(C)C(=CC[C@@H]4[C@@]5(C)CCC(=O)C(C)(C)[C@@H]5CC[C@]43C)[C@H]12`, the growth was -38.7% (active) in the assay with SR leukemia; -16.3% (active) in the assay on RPMI-8226 leukemia; 94.1% with OVCAR-5 ovarian; 77.4% in the assay on OVCAR-4 ovarian; 87.4% in the assay on SK-OV-3 ovarian; 52.7% in the assay with IGROV1 ovarian. For the same compound, the growth is 9.12% (active) in the assay on OVCAR-3 ovarian; 72.5% in the assay with HS 578T breast; 88.2% in the assay on NCI/ADR-RES ovarian; 39.8% in the assay on T-47D breast; 92.3% with BT-549 breast; -75.7% (active) in the assay on MDA-MB-435 melanoma. Besides, the growth was -74.7% (active) with SW-620 colon; 12.6% in the assay on MCF7 breast; -51.8% (active) with HCT-116 colon; -43.7% (active) in the assay on HCC-2998 colon; 11.4% in the assay with KM12 colon.

Take `Cc1cc(=O)n(C(=S)Nc2ccc(Cl)cc2)c2cc(O)ccc12`: the growth is 108% in the assay on SR leukemia; 113% in the assay with RPMI-8226 leukemia; 101% in the assay with OVCAR-5 ovarian; 92.5% with OVCAR-4 ovarian; 79.1% in the assay with SK-OV-3 ovarian; 102% in the assay on IGROV1 ovarian. The growth is 100% in the assay with OVCAR-3 ovarian; 109% in the assay on HS 578T breast; 103% in the assay on NCI/ADR-RES ovarian; 85.4% in the assay on T-47D breast; 119% in the assay with BT-549 breast; 105% in the assay on MDA-MB-435 melanoma. The growth in the assay with SW-620 colon is 110%; in the assay with MCF7 breast, 98.7%; with HCT-116 colon it was 96%; in the assay on HCC-2998 colon it was 100%; in the assay with KM12 colon, 102%.

The values above are taken from PubChem BioAssay (NCI).
